Results taken from PubChem BioAssay AID504905 (The Scripps Research Institute Molecular Screening Center, 2011).
The list shows a part of the results. A number with no mark means an inactive call. Calls of active or inactive are those of the source. No stated cut-off is given here; in the data, active means activation above about 17%; inactive means the rest.

Molecular target: 5-hydroxytryptamine receptor 5A (Homo sapiens) (UniProt P47898)
Assay: activation of human 5-HT5A receptor – cell-based, luminescence, counter-screen for OPRM1-OPRD1 heterodimer agonist project (AID 504905);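 further: 0% = vehicle-treated cells and 100% = reference agonist response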
Conditions: HTR5A agonist counterscreen, at 9.3 µM, stronger effect = higher value

5-hydroxytryptamine receptor 5A (Homo sapiens), sequence (P47898 whole entry, looked up): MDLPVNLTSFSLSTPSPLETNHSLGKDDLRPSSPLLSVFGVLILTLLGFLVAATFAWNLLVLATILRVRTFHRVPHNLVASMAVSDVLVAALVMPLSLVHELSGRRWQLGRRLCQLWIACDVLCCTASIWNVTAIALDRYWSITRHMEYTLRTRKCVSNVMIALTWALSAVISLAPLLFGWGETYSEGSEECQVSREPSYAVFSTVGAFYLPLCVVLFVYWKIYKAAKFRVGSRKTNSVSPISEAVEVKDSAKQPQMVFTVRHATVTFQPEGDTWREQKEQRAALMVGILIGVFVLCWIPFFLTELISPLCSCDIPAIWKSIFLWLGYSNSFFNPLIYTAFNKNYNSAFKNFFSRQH

SMILES | activation
COc1cc(/C=N/NC(=O)Nc2ccccc2)ccc1OCCOc1ccccc1C | 10.4%
Cc1ccc(CNC(=O)CC(NC(=O)c2ccccc2)c2ccccc2)cc1 (stereo unspecified) | -9.71%
COc1ccccc1C(CNC(=O)c1ccc(C)c(S(=O)(=O)N2CCCCC2)c1)N(C)C (stereo unspecified) | 0.79%
CCOC(=O)C1(CC2CCCCO2)CCN(Cc2nc(-c3cccs3)oc2C)CC1 (stereo unspecified) | 3.31%
N#CC(C(=O)c1ccc(S(=O)(=O)N2CCCCCC2)cc1)c1nc2ccccc2[nH]1 (stereo unspecified) | 5.09%
O=C(Nc1ccc(OC(F)(F)F)cc1)c1ccc2c(c1)no[n+]2[O-] | 1.96%
COc1ccc(C(CNCC(=O)Nc2ccccc2F)N(C)C)cc1 (stereo unspecified) | 5.09%
CN(CC(=O)Nc1ccc(Cl)cc1)C(=O)c1ccc(COc2ccccc2)cc1 | 5.21%
CC(c1cccnc1)N(CCN(C)C)C(=O)Nc1ccc(Cl)c(Cl)c1 (stereo unspecified) | -6.75%
CC(OC(=O)/C=C/c1ccccc1)C(=O)Nc1ccc(C(N)=O)cc1 (stereo unspecified) | 0.16%
Clc1ccc(COn2c(-c3ccc(Cl)cc3Cl)nc3ncccc32)cc1 | 0.23%
COC(=O)c1ccc(C23CC4(C2)[C@H](CN(Cc2cccnc2)[C@@H]4c2ccccc2)C3c2ccc(Cl)nc2)cc1 (stereo partly specified) | 5.91%
Cc1cc(C)cc(C(=O)N(CCc2ccccc2)C2=CC3CCC(C2)N3C)c1 (stereo unspecified) | -1.9%
COc1cc(C(=O)OC(C)C(=O)NCC2CCCCC2)cc(NC(=O)c2ccco2)c1OC (stereo unspecified) | -2.12%
C=C(C)COc1ccc(-c2n[nH]c(C)c2-c2ccccc2)c(O)c1 | 5.34%
O=C1N/C(=C/c2cccs2)C(=O)N1Cc1ccc(F)cc1 | 27.5% (active)
CCC(C(=O)OCC(=O)Nc1ccc(C(=O)Nc2ccc(OC)cc2)cc1)c1ccccc1 (stereo unspecified) | 5.87%
N#C/C(=C(/O)COC(=O)COc1ccc(Cl)cc1)c1nc2ccccc2[nH]1 | 9.3%
COc1ccc(SC[C@H](Cc2ccccc2)N2CCN(CCc3ccccc3)CCC2=O)cc1 | -1.8%
CCOC(=O)c1c(C)[nH]c2c1-c1ccccc1C(=O)C2=O | 9.05%
Cc1ccc(Nc2ccccc2N)cc1 | 0.79%
